# Results from PubChem BioAssay AID1326 (NMMLSC, 2008).
# Hit rate of the full screen: of about 190,000 compounds, about 130 (0.068%) were called active. This is one part of a sample in which actives are shown more often than they occur. Values without a mark were called inactive. Cut-off read from the data, not from the text of the source: active = inhibition above about 40%; inactive = the rest.
# Molecular target: ATP-dependent translocase ABCB1 (Homo sapiens) (UniProt P08183)
# Assay: ABCB1 efflux pump inhibitors, primary screen, cell-based, multiplex, flow cytometry, ABCG2 counter-screen (AID 1326);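 note: 0% = vehicle and 100% = reference inhibitor; higher value means more JC-1 retained so stronger ABCB1 efflux block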
# Settings: CCRF-Adr cells, JC-1 efflux, at 6.6 µM, stronger effect = higher value
# ATP-dependent translocase ABCB1 (Homo sapiens), sequence (P08183 whole entry, looked up): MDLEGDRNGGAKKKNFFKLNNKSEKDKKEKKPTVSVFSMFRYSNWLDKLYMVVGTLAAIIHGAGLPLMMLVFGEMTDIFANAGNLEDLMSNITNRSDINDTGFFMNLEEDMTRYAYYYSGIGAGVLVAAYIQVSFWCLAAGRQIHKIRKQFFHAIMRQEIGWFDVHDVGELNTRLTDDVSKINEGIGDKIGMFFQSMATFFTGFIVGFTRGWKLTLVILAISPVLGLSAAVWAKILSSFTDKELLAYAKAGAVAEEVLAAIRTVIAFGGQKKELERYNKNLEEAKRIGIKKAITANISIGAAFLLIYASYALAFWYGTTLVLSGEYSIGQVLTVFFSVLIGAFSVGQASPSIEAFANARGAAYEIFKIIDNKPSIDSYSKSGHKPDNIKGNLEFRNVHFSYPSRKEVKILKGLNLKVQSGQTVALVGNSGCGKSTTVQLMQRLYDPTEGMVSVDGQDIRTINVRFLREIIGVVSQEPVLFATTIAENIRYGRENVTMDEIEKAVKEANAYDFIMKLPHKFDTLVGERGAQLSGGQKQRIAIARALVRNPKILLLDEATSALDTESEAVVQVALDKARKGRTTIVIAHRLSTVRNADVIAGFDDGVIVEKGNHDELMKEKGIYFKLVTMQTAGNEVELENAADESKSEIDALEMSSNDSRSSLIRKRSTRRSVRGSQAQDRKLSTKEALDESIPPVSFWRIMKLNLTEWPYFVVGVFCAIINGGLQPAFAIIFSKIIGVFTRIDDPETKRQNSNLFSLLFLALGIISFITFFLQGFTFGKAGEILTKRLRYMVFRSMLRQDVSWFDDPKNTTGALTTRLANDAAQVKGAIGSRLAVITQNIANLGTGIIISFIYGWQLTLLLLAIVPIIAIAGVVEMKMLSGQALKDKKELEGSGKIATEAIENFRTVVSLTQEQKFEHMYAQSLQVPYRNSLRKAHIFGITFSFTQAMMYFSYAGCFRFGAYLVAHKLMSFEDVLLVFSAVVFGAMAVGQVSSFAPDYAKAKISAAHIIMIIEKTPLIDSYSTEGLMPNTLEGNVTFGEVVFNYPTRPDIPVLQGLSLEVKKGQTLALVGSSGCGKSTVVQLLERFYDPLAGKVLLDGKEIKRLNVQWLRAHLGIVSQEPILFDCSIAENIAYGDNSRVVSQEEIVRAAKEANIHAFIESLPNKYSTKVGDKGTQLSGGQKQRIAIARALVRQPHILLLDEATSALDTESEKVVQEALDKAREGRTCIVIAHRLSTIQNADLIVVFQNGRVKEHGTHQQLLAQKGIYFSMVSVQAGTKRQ
row,SMILES,inhibition
1,CNC(=S)N1CCC(NC(=O)C(Cc2ccc(F)cc2)NC(C)=O)CC1 (stereo not given),0.7%
2,CCCN1CNC(=S)N(CCc2ccccc2)C1,0.53%
3,Cc1c(C(=O)NCCCc2ccccc2)cccc1[N+](=O)[O-],0.92%
4,CCC(CC)c1nnc(NC(=O)/C=C/c2ccco2)s1,0.26%
5,O=S(=O)(c1ccc(-c2ccccc2)cc1)N1CCCC1,1.29%
6,CCOc1cnc(C(=O)NNC(=O)c2ccccc2Br)o1,-0.12%
7,COc1ccc(CNC(=O)COC(=O)/C=C/c2ccc(S(=O)(=O)N3CCOCC3)cc2)cc1,-0.38%
8,CCCn1nc(NS(=O)(=O)c2ccccc2)c2cc3cc(C)ccc3nc21,0.68%
9,Cc1ccc(-n2c(SCC(=O)Nc3ncc(Cl)cc3Cl)nc3ccccc32)cc1,56.9% (active)
10,O=S(=O)(c1ccccc1)c1nc(-c2ccccc2F)oc1NCc1cccnc1,5.26%
11,COc1ccc(S(=O)(=O)N(C)CC(=O)N2CCCC2)cc1Cl,1.26%
12,CCC(=O)/C=C1\Sc2ccccc2N1CC,0.19%
13,COc1ccc(Cl)cc1NC(=O)C(C)N1CCc2ccccc21 (stereo not given),0.39%
14,CC(C)CCN1CCN(C/C=C/c2ccco2)CC1CCO (stereo not given),0.24%
15,CCOc1ccc2nc(NC(=O)c3cc([N+](=O)[O-])ccc3N3CCOCC3)sc2c1,-1.41%
16,CC1CN(CCCOc2ccccc2-c2ccccc2)CC(C)O1 (stereo not given),3.45%
17,CNC(=O)C(=O)N/N=C/c1ccccn1,-0.01%
18,CC(CNC(=O)c1ccc(N)cc1)NC(=O)c1ccc(N)cc1 (stereo not given),-0.82%
19,COc1ccc(Cl)cc1NC(=O)[C@@H]1CCCN1C(=O)c1cccs1,1.1%
20,NC(=O)COC(=O)c1sc2cc(F)ccc2c1Cl,-0.04%
21,Cc1nc(S(=O)(=O)c2ccc(Br)cc2)nc2c1CCC2,0.58%
22,N#Cc1cnn2cc(CCN3CCOCC3)c(-c3ccc(F)cc3)nc12,1.26%
23,CC(=O)N(CN1C(=O)C2C3C=CC(C3)C2C1=O)c1cccc(Cl)c1 (stereo not given),0.48%
24,CCS(=O)(=O)c1ccc(O)c(NC(=O)COc2ccc(Cl)cc2)c1,0.2%
25,COC(=O)C(C(=O)Nc1cccc(Cl)c1C)C1CCCC1 (stereo not given),-0.03%
26,COc1cc(NC(=S)NCc2ccc(S(N)(=O)=O)cc2)cc(OC)c1,-0.49%
27,CC(C)(C)n1ncc2c(=O)n(Cc3ccc(Cl)cc3)cnc21,0.59%
28,COC(=O)c1c(C(=O)OC)c(-c2cccc(C)c2)n2c1CS(=O)C2 (stereo not given),0.19%

row,SMILES,inhibition
1,COc1ccc(C(=O)COC(=O)c2nn(C)c(=O)c3ccccc23)c(OC)c1,0.19%
2,Cc1nc(CC(=O)NNS(=O)(=O)c2ccc(F)c(Cl)c2)cs1,1.15%
3,COCCn1c(C)cc(C(=O)CSc2nc3ccccc3c(=O)n2C(C)COC)c1C (stereo not given),2.97%
4,CCOCCCn1c(NN)nc2ccccc2c1=O,0.54%
5,CCc1ccc(Nc2nnc(SCC(=O)c3ccc4c(c3)NC(=O)CO4)s2)cc1,-0.13%
6,NNc1nc2c(Cl)cccc2s1,-1.62%
7,Cc1nc(CN2CCN(C(=O)CCc3nnc(Cc4c[nH]c5ccccc45)o3)CC2)cs1,-1.57%
8,Cc1cccc2cc(CN(Cc3cccs3)C(c3nnnn3C3CCCC3)C(C)C)c(=O)[nH]c12 (stereo not given),61.7% (active)
9,CN1CCN(/N=C/c2ccc(C#N)cc2)CC1,1.07%
10,N#Cc1c(NC(=O)C2CCCO2)sc2c1CCCCC2 (stereo not given),1.4%
11,CCOC(=O)C1=C(C)NC(=S)NC1c1cccs1 (stereo not given),-0.3%
12,Cc1ccc(O)c(-c2cc(C(=O)Nc3c(C)n(C)n(-c4ccccc4)c3=O)[nH]n2)c1,0.33%
13,COc1ccc(C2OCC3(CO2)SC(=O)NC3=O)cc1OC (stereo not given),-0.28%
14,CN(CC(=O)Nc1ccccc1F)CC(=O)Nc1ccccc1Br,-0.22%
15,CCC(=O)/C(=C(/O)c1ccccc1)c1nc2ccccc2[nH]1,0.14%
16,COc1ccccc1N1CCN(/N=C\C(Br)=C\c2ccccc2)CC1,0.81%
17,Cc1c(C(=O)c2cccc([N+](=O)[O-])c2)c2ccccn2c1CCC#N,2.01%
18,CCn1c(-c2cccnc2Cl)nc2cc(C)c(C)cc21,0.26%
19,Cc1ccc(Nc2c(F)c(F)c(F)c(F)c2C(=O)O)c(C)c1,-0.24%
20,CCn1c(COc2c(C)cccc2C)nnc1SCc1nc2ccccc2c(=O)[nH]1,0.72%
21,Cc1cccc(C)c1OCC(O)CN1CCCCC1 (stereo not given),0.13%
22,CC(=O)c1ccc(NC(=O)CSC(=S)N2CCCC2)cc1,0.83%
23,O=C(N/N=C/c1sc(N2CCCCC2)nc1-c1cccs1)c1cccnc1,-0.08%
24,CC(C)/C=N/NC(=O)c1cc(Br)ccc1O,0.05%
25,Cc1ccc(C)c(-n2nnnc2SCC(=O)c2c(N)n(C)c(=O)n(C)c2=O)c1,-0.82%
26,COc1ccc(C2=NN(C(=O)CCC(=O)O)C(c3cccs3)C2)cc1OC (stereo not given),0.01%
27,O=C(Oc1c(-c2ccco2)oc2ccccc2c1=O)c1cccnc1,1.71%
